14 molecules from PubChem BioAssay (NCI) can be followed below.

SMILES strings stand for the structures. The panel holds about 83,000 compounds, 20% with a hit somewhere; the sample as a whole holds those more often.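 Values shown are percent growth following 48 h exposure of cells in 96-well plates to a single concentration of compound; below 10 was considered active.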 Unmarked numbers belong to inactive results. Calls of active or inactive are those of the source.

Test systems include T-47D breast; BT-549 breast; MDA-MB-435 melanoma; SW-620 colon; MCF7 breast; HCT-116 colon; HCC-2998 colon; KM12 colon.
What all share (assay): NCI-60 one-dose screen, 48 h (100 = growth as untreated, 0 = no growth, -100 = all killed)
Common to all, as to settings: 10 µM unless noted

As for `COC(=O)c1nc(-c2ccccc2)oc1S(=O)(=O)NCC(c1ccc(Cl)cc1)N1CCOCC1` (configuration not stated), the growth in the assay on T-47D breast is 53.5%; in the assay on BT-549 breast, 56%; in the assay with MDA-MB-435 melanoma, 64.8%; in the assay with SW-620 colon it was 18.7%; in the assay on MCF7 breast, 31.7%; in the assay with HCT-116 colon, 62.2%. Moreover, the figures for the growth in the assay on HCC-2998 colon and in the assay on KM12 colon were 121% and 89%, respectively.
Take `Cc1nc2c(c(=O)[nH]1)C(c1ccccc1)c1ccc3ccccc3c1O2` (configuration not stated): the growth is 39.1% in the assay on T-47D breast; 34.1% in the assay on BT-549 breast; -16.2% (active) with MDA-MB-435 melanoma; 20.9% in the assay on SW-620 colon; 11.4% in the assay on MCF7 breast; 21.3% in the assay with HCT-116 colon. The values for the growth in the assay with HCC-2998 colon and with KM12 colon were 56.6% and 26.2%, respectively.
`CCOC(=O)C(=Cc1ccc(-c2ccccc2)cc1)C(=O)OCC`: the growth was 27.8% with T-47D breast; 30.7% in the assay with BT-549 breast; 38.3% in the assay with MDA-MB-435 melanoma; 10.8% with SW-620 colon; 16.9% in the assay on MCF7 breast; -10.1% (active) in the assay on HCT-116 colon. Also, the growth was 76.2% in the assay with HCC-2998 colon and 36.6% in the assay with KM12 colon.
In the case of `Cc1nn(-c2ccccc2)c(N)c1N=C1NC(=O)/C(=C/c2ccc(Br)cc2)S1`, the growth was 85.3% in the assay on T-47D breast; 78.6% with BT-549 breast; 49.7% with MDA-MB-435 melanoma; 84.2% in the assay on SW-620 colon; 78.2% in the assay on MCF7 breast; 68% in the assay with HCT-116 colon. Besides, the values for the growth in the assay on HCC-2998 colon and in the assay with KM12 colon were 111% and 76%, respectively.
In the case of `CCN(CC)c1ccc(/C=N/NC(=O)Cc2ccc(Nc3ccnc(C(F)(F)F)c3)cc2)c(O)c1`, the growth was 27.6% in the assay on T-47D breast; 41.9% with BT-549 breast; 23.9% with MDA-MB-435 melanoma; 35.6% in the assay on SW-620 colon; 20.9% in the assay with MCF7 breast; 19.6% in the assay on HCT-116 colon. For the same molecule, the growth in the assay on HCC-2998 colon was 26.9%; in the assay with KM12 colon, 41%.
For `Fc1ccc(Cn2cc(CSc3nc4ccccc4o3)nn2)cc1`, the growth was 85.3% with T-47D breast; 103% in the assay on BT-549 breast; 102% in the assay on MDA-MB-435 melanoma; 101% in the assay on SW-620 colon; 93.8% in the assay on MCF7 breast; 92.3% in the assay with HCT-116 colon. Moreover, the growth in the assay with HCC-2998 colon is 109%; in the assay on KM12 colon it was 97.6%.
In the case of `COc1ccc(C(O)c2cc3c(N)c(C(=O)Nc4cccc(Cl)c4C)sc3nc2C)cc1` (configuration not stated), the growth in the assay on T-47D breast was 30.5%; in the assay on BT-549 breast, 17.7%; with MDA-MB-435 melanoma, -29.5% (active); with SW-620 colon, 17.9%; in the assay on MCF7 breast it was 17%; with HCT-116 colon, 6.73% (active). The results for the growth in the assay on HCC-2998 colon and with KM12 colon were 5.81% (active) and 6.49% (active), respectively.
Regarding `Cc1ccc(-c2nc(/C=C3/C(=O)Nc4ccc(F)cc43)c3ccccn23)cc1`, the growth with T-47D breast is 100%; with BT-549 breast, 111%; in the assay with MDA-MB-435 melanoma, 86.7%; in the assay on SW-620 colon it was 44.3%; with MCF7 breast, 35.5%; in the assay with HCT-116 colon it was 55%. Further, the figures for the growth in the assay with HCC-2998 colon and with KM12 colon were 95% and 81.7%, respectively.
Turning to `Cn1cc(-c2csc(-c3cn(CCCN4CCOCC4)c4ccccc34)n2)c2cccnc21`, the growth in the assay with T-47D breast is 62.1%; with BT-549 breast, 88.7%; in the assay with MDA-MB-435 melanoma, 91.6%; in the assay on SW-620 colon, 94.6%; with MCF7 breast, 85.6%; in the assay on HCT-116 colon, 84.4%. Further, the figures for the growth in the assay on HCC-2998 colon and in the assay on KM12 colon were 92.9% and 85.4%, respectively.
For `O=C(Cc1cccc(OC(F)(F)F)c1)Nc1ccc(CCCCc2nnc(NC(=O)Cc3ccccn3)s2)nn1`, the growth was 30.3% in the assay with T-47D breast; 48.7% with BT-549 breast; 85.1% with MDA-MB-435 melanoma; 100% with SW-620 colon; 79.7% with MCF7 breast; 40% with HCT-116 colon. For the same molecule, the growth in the assay with HCC-2998 colon is 91%; in the assay on KM12 colon, 69.4%.
`O=C(CSc1nc(-c2ccccc2)cc(=O)[nH]1)Nc1nc(-c2ccccc2)cs1`: the growth is 71.8% in the assay on T-47D breast; 88% with BT-549 breast; 105% in the assay on MDA-MB-435 melanoma; 107% in the assay with SW-620 colon; 76.9% in the assay with MCF7 breast; 90.3% in the assay with HCT-116 colon. The growth in the assay with HCC-2998 colon is 111%; in the assay on KM12 colon it was 95.5%.
For the molecule `COc1ccc(Nc2ncccc2/C=C/C(=O)c2cc(OC)c(OC)c(OC)c2)cc1`, the growth in the assay with T-47D breast is -4.22% (active); in the assay with BT-549 breast, -35% (active); with MDA-MB-435 melanoma, -35.8% (active); in the assay on SW-620 colon it was -68.3% (active); in the assay with MCF7 breast, -61.3% (active); in the assay on HCT-116 colon it was -50.2% (active). In addition, the growth in the assay on HCC-2998 colon was -75.9% (active); with KM12 colon, -87.5% (active).
Regarding `CCOc1ccc(-n2nc(C(=O)NCc3ccccc3OC)nc2-c2cc(OC)c(OC)c(OC)c2)cc1`, the growth is 17% in the assay with T-47D breast; 33.9% with BT-549 breast; 22.1% in the assay with MDA-MB-435 melanoma; 58% in the assay on SW-620 colon; 22.1% with MCF7 breast; 25.3% in the assay on HCT-116 colon. Also, the values for the growth in the assay on HCC-2998 colon and in the assay with KM12 colon were 57.5% and 33.8%, respectively.
With `Cc1cccc(N2CCC(=O)NC2=S)c1`, the growth with T-47D breast is 105%; in the assay with BT-549 breast, 104%; with MDA-MB-435 melanoma, 106%; in the assay on SW-620 colon it was 103%; with MCF7 breast it was 97.1%; in the assay on HCT-116 colon it was 93.2%. Moreover, the growth with HCC-2998 colon was 95.4%; with KM12 colon it was 107%.
